# Test results published in the supplement of paper PMC6555819.
# Tests used:
# Test in all cases: PBM binding z-score (relative to random genomic background probes); higher = stronger binding; sequences stand for … in GC…GCGATTGACAGCGTAGAATGAAGG
# [1] = test system: FXR:RXRa (NR concentration 270 nM, RXRa partner concentration 90 nM)
# Outline: (§1)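 Binding buffer was PBS pH 7.4 with 2% milk, 0.02% Triton X-100, 1 mM DTT, 0.2 mg/mL BSA and 0.4 mg/ml salmon testes DNA. In it, ligand-free nuclear receptor dimers were incubated 1 h on custom Agilent 4×180K protein-binding microarrays carrying double-stranded probes. Antibodies against each partner (one per run) detected binding, and z-scores were calculated against random background probes after regression normalization of scanned fluorescence.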
# [2] = test system: LXRa:RXRa (NR concentration 270 nM, RXRa partner concentration 90 nM)
# Outline: as §1
# [3] = test system: LXRa homodimer (NR concentration 270 nM)
# Outline: as §1
# [4] = test system: LXRb:RXRa (NR concentration 270 nM, RXRa partner concentration 90 nM)
# Outline: as §1
# [5] = test system: LXRb homodimer (NR concentration 270 nM)
# Outline: as §1
# [6] = test system: PPARa:RXRa (NR concentration 270 nM, RXRa partner concentration 90 nM)
# Outline: as §1
# [7] = test system: PPARg:RXRa (NR concentration 180 nM, RXRa partner concentration 90 nM)
# Outline: as §1
# [8] = test system: PPARg:RXRa 270nM:90nM, anti-RXR (NR concentration 270 nM, RXRa partner concentration 90 nM)
# Outline: as §1
# [9] = test system: PPARg:RXRa 30nM:10nM, anti-RXR (NR concentration 30 nM, RXRa partner concentration 10 nM)
# Outline: as §1
# [10] = test system: PPARg:RXRa 90nM:30nM, anti-RXR (NR concentration 90 nM, RXRa partner concentration 30 nM)
# Outline: as §1
Sequence,PBM binding z-score [1],PBM binding z-score [2],PBM binding z-score [3],PBM binding z-score [4],PBM binding z-score [5],PBM binding z-score [6],PBM binding z-score [7],PBM binding z-score [8],PBM binding z-score [9],PBM binding z-score [10]
ACTATTAGTTGACTAAGGGCAACCGATACGACGC,0.232,0.474,0.168,0.518,0.478,0.573,1.06,0.728,0.0857,0.518
GGAACGAGGGCATTCGAGTTGATTGCATGGCGAT,0.926,1.7,-0.316,0.105,-0.391,1.4,0.653,0.598,-0.244,0.242
ATCTCTAGGTAAAGTTCTGTGAAAGATCGATAGA,0.326,0.57,0.294,0.0682,0.741,0.12,0.24,0.886,0.571,0.677
CCAGACAGGTGAGAAGGTAACTCGGCCTCGATTA,-0.0113,0.14,-0.0117,-0.138,-0.518,0.585,0.364,0.533,-0.307,0.171
TCTGCTAGGTCAACGATGGTCAGCTCATCTGCTA,3.56,2.79,0.0556,1.81,0.088,3.34,2.4,2.89,1.65,2.19
TGAATGAGGTTAAAGATGAGGGAACGTGGCGTCG,2.79,2.16,0.0267,1.29,0.831,3.65,3.77,4.65,2.44,4.35
TCTAGTTGTTCAAAGGTCACACACTCGAAATGCG,5.39,5.85,4.39,5.41,1.92,5.76,7.52,7.68,6.77,8.74
CCGACTGGTGCATAAGGTTACCATAAGCCAGCCC,0.236,1.78,0.0222,0.722,-0.632,1.04,0.64,1.03,-0.311,0.705
ATATGTAGGTTATCCGGTCATTCAGTTTGCGCAT,1.83,2.69,4.12,1.78,1.15,3.71,5.51,5.16,2.68,4.49
ACAGACAGGTGATGAAGGTACCTCAGGCTATCAT,-0.309,-0.187,-0.266,-0.411,-0.507,-0.132,0.682,-0.0814,0.3,-0.00206
CAAACTATGTCACGAAAGGTCAAAGTCGAATGAC,5.77,6.78,6.81,6.18,2.79,6.44,6.17,5.88,3.01,4.94
CAAACTAGGTCAAGGTTAAAGTCGGTTTGTGCCA,4.21,3.75,1.17,2.93,0.57,5.22,9.29,8.04,6.64,9.18
AGTCAAAGTTCAGGACAAGGTAACGTAAAGCACG,4.6,3.97,1.69,2.19,0.548,3.47,4.97,4.95,2.16,4.11
GCTATTAGTTGAAAGAGCAACCGAATGATTCTCG,-0.368,-0.335,-0.0598,-0.509,-0.535,0.321,0.704,1.95,0.137,1.51
CTCGAAAGGTCGGTTGAGTTGAGTATACGGATAA,2.22,1.48,0.18,1.5,-0.0298,2.27,0.295,0.792,0.314,0.857
TCTTGTAGATCAACACGAGGTTAAGAAAGATCGA,0.233,1.58,0.248,1.01,-0.293,1.55,0.0854,1.33,2.58,1.94
CGTCCAAGGTCATAGGAGGTGAGTGAAGACAGAT,7.28,5.61,1.23,4.25,0.462,5.79,4.94,5.08,1.98,3.99
ATATGTAGGTTAACGGTCATTCAGGTTGGTTCGC,2.12,2.46,2.98,2.2,1.2,5.22,9.32,8.6,7.82,9.3
CCTACTGGGCCATCAGTTCATTGATATCAACGTT,0.0577,-0.0476,0.218,0.257,-0.567,1.11,1.34,2.19,0.638,1.48
TTGCCTAGGTCATTCAGGGGCCAGTATAGAAAGC,5.14,3.97,0.809,2.93,0.902,3.51,2.07,2.24,0.187,1.52
TCATATAGGTAAAAGCTGAAAGTCGGTGTGGTAA,0.59,0.549,-0.108,0.664,-0.24,1.41,0.589,2.74,3.52,3.25
CGGCCAAGGTCAATGCTAGGTCAGTGAAAGCATT,6.95,5.47,1.75,4.08,0.00864,5.19,4.4,4.78,1.47,3.21
TAGCCTAGGTCAGATCGGGCTAGTATACGCTATA,1.81,1.03,-0.52,0.639,-0.577,1.73,0.628,0.874,-0.237,0.393
CAAACTAGGTCTCAGAGGTCAAAGTCCGTGCGTA,4.78,5.2,5.13,4.97,1.8,5.18,4.67,5.17,2.69,4.41
